Measurements: PubChem BioAssay (NCI)
The panel holds about 83,000 compounds, 20% with a hit somewhere; the sample as a whole holds those more often.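 Method: cells in 96-well plates; compound added at one concentration; 48 h incubation; percent growth measured; values under 10 scored active.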 Values without a mark were called inactive. Active and inactive are the calls of the source.

test system: DU-145 prostate; test: NCI-60 one-dose screen, 48 h (100 = growth as untreated, 0 = no growth, -100 = all killed); conditions: 10 µM unless noted

**Q.** `Cn1c2ccccc2c2c3c(c4c5cc(Br)ccc5n(C)c4c21)C(=O)N(O)C3=O` was tested. Which growth did it give?
**A.** -50.7% (active)

**Q.** Which growth does the source give for `c1ccc2cc(Cn3cc(CSc4nc5ccccc5s4)nn3)ccc2c1` here?
**A.** 109%

**Q.** With `COCCn1cc(-c2nc(-c3cc4cccnc4n3C)cs2)c2ccccc21` as the compound, how does the growth read?
**A.** 66.8%

**Q.** `COc1ccc(C2[C@@H](Cl)C(=O)N2c2cc(OC)c(OC)c(OC)c2)cc1Cl` (stereo not given in full) was tested. Which growth did it give?
**A.** 6.13% (active)

**Q.** How did the growth turn out when `N#Cc1nn(-c2cc(=O)[nH]c3ccc(Br)cc23)c(N)c1C#N` was run?
**A.** 117%

**Q.** With `CC1=C2CC/C(C)=C/CC[C@]3(C)O[C@H]3CC/C(C)=C/[C@H]2OC1` as the compound, how does the growth read?
**A.** 110%

**Q.** For `CN(C)CCCn1c2c(c3cnccc3c1=O)C(=O)c1ccccc1-2`, which growth is on record?
**A.** -16.9% (active)

**Q.** How did the growth turn out when `CN1CCOCCN(C)Cc2ccc3ccc(cc3c2)CN(C)CCOCCN(C)Cc2ccc3ccc(cc3c2)C1` was run?
**A.** 57.8%

**Q.** With `COc1ccc2c(O)c(/C=C3\N=Nc4ncccc43)oc2c1C[C@@H]1CCNC[C@H]1F` as the compound, how does the growth read?
**A.** -19.7% (active)

**Q.** How did the growth turn out when `COc1cc(/C=C2\C(=O)N(CCCOc3cc(O)c4c(=O)cc(-c5ccccc5)oc4c3)c3ccccc32)cc(OC)c1O` was run?
**A.** 86.2%

**Q.** For `Cc1ccc(S(=O)(=O)c2nc(-c3ccccc3)oc2SCC(N)=O)cc1`, which growth is on record?
**A.** 101%

**Q.** How did the growth turn out when `C=CN(C(=O)N1CCN(c2cc3c(cc2F)c(=O)c(C(=O)O)cn3C2CC2)CC1)c1nc(-c2ccccc2)cs1` was run?
**A.** 107%

**Q.** `Cc1ccc(NC(=O)c2sc3nc(C)c(C(O)c4ccccc4)cc3c2N)cc1` (stereo not given) was tested. Which growth did it give?
**A.** 23.9%

**Q.** How did the growth turn out when `Nc1c(Br)cc2c(c1Br)Cc1cc([N+](=O)[O-])ccc1-2` was run?
**A.** 124%

**Q.** With `Cn1cc(-c2nc3c(F)cc4[nH]ncc4c3c3c2CCCC3)c(C(F)(F)F)n1` as the compound, how does the growth read?
**A.** 52.3%

**Q.** With `CCCCCc1ccc(S(=O)(=O)Nc2ccc3nc(N)oc3c2)cc1` as the compound, how does the growth read?
**A.** 74.2%

**Q.** How did the growth turn out when `Nc1ncnc2c1N=C(c1ccc(F)cc1)CC(c1cccc(Nc3ccnc4cc(Cl)ccc34)c1)N2` (stereo not given) was run?
**A.** 85.9%

**Q.** How did the growth turn out when `CCOC(=O)c1[nH]cc2c1CCc1sc(Nc3ccccn3)nc1-2` was run?
**A.** 74.4%

**Q.** How did the growth turn out when `C=C(C)[C@@H]1CC[C@]2(CO)CC[C@]3(C)[C@H](CC[C@@H]4[C@@](C)(CCCN)[C@H](C(=C)C)CC[C@]43C)[C@@H]12` was run?
**A.** -44.8% (active)

**Q.** `CCN1C(=O)N(c2ccccc2)C2NC(=S)N(/N=C/C=C/c3ccccc3OC)C21` (stereo not given) was tested. Which growth did it give?
**A.** 5.45% (active)

**Q.** With `CN1c2ccccc2S(=O)(=O)n2c(SCC(=O)Nc3nc4ccc(F)cc4s3)nnc21` as the compound, how does the growth read?
**A.** 125%

**Q.** For `Clc1ccc(Nc2nnc(CNc3ccccc3)c3ccccc23)cc1`, which growth is on record?
**A.** 19%

**Q.** For `N#C/C(=C\c1ccc(-c2cccc(Cl)c2)o1)C(=O)Nc1ncc(Cc2ccc(Cl)cc2)s1`, which growth is on record?
**A.** 55.9%

**Q.** How did the growth turn out when `CN(C)CCC(CCN(C)C)(C(=O)O)c1ccccc1` was run?
**A.** 115%

**Q.** How did the growth turn out when `CC1(C)CC[C@]23CC[C@]4(C)[C@H](CC[C@@H]5[C@@]6(C)C/C(=C/O)C(=O)C(C)(C)[C@@H]6CC[C@]54C)[C@H]2[C@H]1OC3` was run?
**A.** 115%

**Q.** For `CN(C)C1CN(C(=O)c2cc(-c3ccc4ncnc(N5CCc6cc(F)c(Cl)cc65)c4c3)cnc2N)C1`, which growth is on record?
**A.** 9.86% (active)

**Q.** Which growth does the source give for `Cc1[nH]n(-c2cccc(Cl)c2)c(=O)c1/C=C1\C=c2ccccc2=CC1=O` here?
**A.** 35.4%

**Q.** Which growth does the source give for `COCCn1cc(-c2csc(-c3c[nH]c4ccccc34)n2)c2cccnc21` here?
**A.** 62.3%

**Q.** How did the growth turn out when `COC(=O)c1c2c(c[n+]([O-])c1C)C(=O)C=C(NCc1ccccc1)C2=O` was run?
**A.** -94.7% (active)

**Q.** For `ClC(Cl)c1nc(-c2ccccc2)n2nc(-c3ccccc3)cc2n1`, which growth is on record?
**A.** -12% (active)

**Q.** For `CN(C)c1ccc([C@@H](C(=O)Nc2cccc([N+](=O)[O-])c2)N(C(=O)c2cc3ccccc3[nH]2)c2cccc([N+](=O)[O-])c2)cc1`, which growth is on record?
**A.** 107%

**Q.** For `CC(C)(Sc1cc(C(C)(C)C)c(O)c(C(C)(C)C)c1)Sc1cc(C(C)(C)C)c(OC(=O)CCC(=O)O)c(C(C)(C)C)c1`, which growth is on record?
**A.** 57.2%

**Q.** `COc1cc(C=C2C(=O)NC(=S)NC2=O)cc(CN2CCCC2)c1O` was tested. Which growth did it give?
**A.** 113%

**Q.** How did the growth turn out when `Cc1cc(C)c2c(c1)N(C)c1ncnc(-n3c(C)nc4cc(C)ccc43)c1CC2C` (stereo not given) was run?
**A.** 55.3%

**Q.** How did the growth turn out when `Brc1ccc(Nc2nc(Nc3cnc4ccccc4c3)c3[nH]cnc3n2)cc1` was run?
**A.** 81.3%

**Q.** For `COc1cc(C[C@H]2COc3cc(O)cc(O)c3C2=O)ccc1O`, which growth is on record?
**A.** 43.1%

**Q.** `CC(=O)c1c(Nc2cccc(F)c2)[nH]c2c(Cl)cc(Cl)c(Cl)c2c1=O` was tested. Which growth did it give?
**A.** 25.2%

**Q.** Which growth does the source give for `COC12C=C/C(=C(/C(=O)OCc3csc(SC)n3)C(=O)CCCCCCCCC3(OC)C=C/C(=C(/C(=O)OCc4cnc(SC)s4)C(=O)CCCCCCCC1)O3)O2` (stereo not given) here?
**A.** 50.3%

**Q.** How did the growth turn out when `COC12C=C/C(=C(/C(=O)OCCSc3ccnn3C)C(=O)CCCCCCCCC3(OC)C=C/C(=C(/C(=O)OCCSc4ccnn4C)C(=O)CCCCCCCC1)O3)O2` was run?
**A.** 23%

**Q.** With `O=C(/C=C/C12c3ccccc3C(c3ccccc31)C1C(=O)NC(=O)C12)c1ccco1` (stereo not given) as the compound, how does the growth read?
**A.** -0.301% (active)
